From publication PMC9911399, “Two distinct binding modes provide the RNA-binding protein RbFox with extraordinary sequence specificity”
Where a chain is given by its changes, count along the chain named. Whole data set: some 16,000 sequences, median “ka relative to ugcaugu” near 0.0091, cut for the highest 2% near 0.032. This is one part of a sample in which the highest values are shown more often than they occur.

T1: RBFOX1 RRM (Homo sapiens, UniProt Q9NWB1 109-208)
T1 sequence: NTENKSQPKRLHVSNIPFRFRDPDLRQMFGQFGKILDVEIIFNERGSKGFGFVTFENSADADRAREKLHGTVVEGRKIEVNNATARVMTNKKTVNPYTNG

B1: AGGACGU (DNA:RNA)
RNA: GGGAGACCGGAAUUCAGAUUGUCCAGGACGUUUAAAUCCCGUCGUAGCCACCA
DNA 1: CAATCTGAATTCCGGTCTCCC
DNA 2: TGGTGGCTACGACGGGATT
B2: GAUCGUC (DNA:RNA)
RNA: GGGAGACCGGAAUUCAGAUUGUCCGAUCGUCUUAAAUCCCGUCGUAGCCACCA
DNA 1: CAATCTGAATTCCGGTCTCCC
DNA 2: TGGTGGCTACGACGGGATT
B3: AUUACAA (DNA:RNA)
RNA: B1 RNA with G26U, G27U, G30A, U31A
DNA 1: CAATCTGAATTCCGGTCTCCC
DNA 2: TGGTGGCTACGACGGGATT
B4: CCUAUUU (DNA:RNA)
RNA: B1 RNA with A25C, G26C, G27U, C29U, G30U
DNA 1: CAATCTGAATTCCGGTCTCCC
DNA 2: TGGTGGCTACGACGGGATT
B5: CUUAUAA (DNA:RNA)
RNA: B1 RNA with A25C, G26U, G27U, C29U, G30A, U31A
DNA 1: CAATCTGAATTCCGGTCTCCC
DNA 2: TGGTGGCTACGACGGGATT
B6: CGGGUAA (DNA:RNA)
RNA: B1 RNA with A25C, A28G, C29U, G30A, U31A
DNA 1: CAATCTGAATTCCGGTCTCCC
DNA 2: TGGTGGCTACGACGGGATT
B7: CAGCGAG (DNA:RNA)
RNA: B2 RNA with G25C, U27G, U30A, C31G
DNA 1: CAATCTGAATTCCGGTCTCCC
DNA 2: TGGTGGCTACGACGGGATT
B8: GGUUUUU (DNA:RNA)
RNA: B2 RNA with A26G, C28U, G29U, C31U
DNA 1: CAATCTGAATTCCGGTCTCCC
DNA 2: TGGTGGCTACGACGGGATT
B9: GCGGGGU (DNA:RNA)
RNA: B1 RNA with A25G, G26C, A28G, C29G
DNA 1: CAATCTGAATTCCGGTCTCCC
DNA 2: TGGTGGCTACGACGGGATT
B10: GGGGGUU (DNA:RNA)
RNA: B1 RNA with A25G, A28G, C29G, G30U
DNA 1: CAATCTGAATTCCGGTCTCCC
DNA 2: TGGTGGCTACGACGGGATT
B11: GCGGGUU (DNA:RNA)
RNA: B2 RNA with A26C, U27G, C28G, C31U
DNA 1: CAATCTGAATTCCGGTCTCCC
DNA 2: TGGTGGCTACGACGGGATT
B12: CGGGGUU (DNA:RNA)
RNA: B1 RNA with A25C, A28G, C29G, G30U
DNA 1: CAATCTGAATTCCGGTCTCCC
DNA 2: TGGTGGCTACGACGGGATT
B13: GGGGUUU (DNA:RNA)
RNA: B1 RNA with A25G, A28G, C29U, G30U
DNA 1: CAATCTGAATTCCGGTCTCCC
DNA 2: TGGTGGCTACGACGGGATT
B14: CGGGGGU (DNA:RNA)
RNA: B1 RNA with A25C, A28G, C29G
DNA 1: CAATCTGAATTCCGGTCTCCC
DNA 2: TGGTGGCTACGACGGGATT
B15: GGGGGGU (DNA:RNA)
RNA: B1 RNA with A25G, A28G, C29G
DNA 1: CAATCTGAATTCCGGTCTCCC
DNA 2: TGGTGGCTACGACGGGATT
B16: CCGGGGU (DNA:RNA)
RNA: B1 RNA with A25C, G26C, A28G, C29G
DNA 1: CAATCTGAATTCCGGTCTCCC
DNA 2: TGGTGGCTACGACGGGATT
B17: AUGGUGU (DNA:RNA)
RNA: B1 RNA with G26U, A28G, C29U
DNA 1: CAATCTGAATTCCGGTCTCCC
DNA 2: TGGTGGCTACGACGGGATT
B18: CAUGUGU (DNA:RNA)
RNA: B1 RNA with A25C, G26A, G27U, A28G, C29U
DNA 1: CAATCTGAATTCCGGTCTCCC
DNA 2: TGGTGGCTACGACGGGATT
B19: AGAAGGC (DNA:RNA)
RNA: B1 RNA with G27A, C29G, U31C
DNA 1: CAATCTGAATTCCGGTCTCCC
DNA 2: TGGTGGCTACGACGGGATT
B20: GAAUGAG (DNA:RNA)
RNA: B2 RNA with U27A, C28U, U30A, C31G
DNA 1: CAATCTGAATTCCGGTCTCCC
DNA 2: TGGTGGCTACGACGGGATT
B21: GCGUCGU (DNA:RNA)
RNA: B1 RNA with A25G, G26C, A28U
DNA 1: CAATCTGAATTCCGGTCTCCC
DNA 2: TGGTGGCTACGACGGGATT
B22: AUGCCGG (DNA:RNA)
RNA: B1 RNA with G26U, A28C, U31G
DNA 1: CAATCTGAATTCCGGTCTCCC
DNA 2: TGGTGGCTACGACGGGATT
B23: AGCGCGG (DNA:RNA)
RNA: B1 RNA with G27C, A28G, U31G
DNA 1: CAATCTGAATTCCGGTCTCCC
DNA 2: TGGTGGCTACGACGGGATT
B24: AGAACUA (DNA:RNA)
RNA: B1 RNA with G27A, G30U, U31A
DNA 1: CAATCTGAATTCCGGTCTCCC
DNA 2: TGGTGGCTACGACGGGATT
B25: UGUUUGG (DNA:RNA)
RNA: B1 RNA with A25U, G27U, A28U, C29U, U31G
DNA 1: CAATCTGAATTCCGGTCTCCC
DNA 2: TGGTGGCTACGACGGGATT
B26: UGCCUCG (DNA:RNA)
RNA: B1 RNA with A25U, G27C, A28C, C29U, G30C, U31G
DNA 1: CAATCTGAATTCCGGTCTCCC
DNA 2: TGGTGGCTACGACGGGATT
B27: UGGUUGU (DNA:RNA)
RNA: B1 RNA with A25U, A28U, C29U
DNA 1: CAATCTGAATTCCGGTCTCCC
DNA 2: TGGTGGCTACGACGGGATT
B28: UGAUCCG (DNA:RNA)
RNA: B1 RNA with A25U, G27A, A28U, G30C, U31G
DNA 1: CAATCTGAATTCCGGTCTCCC
DNA 2: TGGTGGCTACGACGGGATT
B29: CGAUCGA (DNA:RNA)
RNA: B1 RNA with A25C, G27A, A28U, U31A
DNA 1: CAATCTGAATTCCGGTCTCCC
DNA 2: TGGTGGCTACGACGGGATT
B30: UGGUUUG (DNA:RNA)
RNA: B1 RNA with A25U, A28U, C29U, G30U, U31G
DNA 1: CAATCTGAATTCCGGTCTCCC
DNA 2: TGGTGGCTACGACGGGATT
B31: UGCCCGC (DNA:RNA)
RNA: B1 RNA with A25U, G27C, A28C, U31C
DNA 1: CAATCTGAATTCCGGTCTCCC
DNA 2: TGGTGGCTACGACGGGATT
B32: UGCCUGA (DNA:RNA)
RNA: B1 RNA with A25U, G27C, A28C, C29U, U31A
DNA 1: CAATCTGAATTCCGGTCTCCC
DNA 2: TGGTGGCTACGACGGGATT
B33: UGAUUGA (DNA:RNA)
RNA: B1 RNA with A25U, G27A, A28U, C29U, U31A
DNA 1: CAATCTGAATTCCGGTCTCCC
DNA 2: TGGTGGCTACGACGGGATT
B34: UGAUCGA (DNA:RNA)
RNA: B1 RNA with A25U, G27A, A28U, U31A
DNA 1: CAATCTGAATTCCGGTCTCCC
DNA 2: TGGTGGCTACGACGGGATT
B35: UGAUUAA (DNA:RNA)
RNA: B1 RNA with A25U, G27A, A28U, C29U, G30A, U31A
DNA 1: CAATCTGAATTCCGGTCTCCC
DNA 2: TGGTGGCTACGACGGGATT
B36: UGCCUGC (DNA:RNA)
RNA: B1 RNA with A25U, G27C, A28C, C29U, U31C
DNA 1: CAATCTGAATTCCGGTCTCCC
DNA 2: TGGTGGCTACGACGGGATT

biological target: T1, RBFOX1 RRM; assay: EMSA; HiTS-Eq, 1 nM pool, 10 min; buffer printed only for the single-RNA assays: 10 mM Tris pH 7.5, 150 mM NaCl, 3.4 mM EDTA, 0.001% NP-40, 30 C; settings: tags: His6 N-terminal (pET28a); label: 5' 32P
Summary of the method: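 Relative association constants, normalised to the cognate motif, were derived by comparing read counts of each RNA species with those of the control reaction. The RNA sequenced was the free fraction, separated by 8% native PAGE after a 10 min equilibration in 50 µL of 1 nM 5′-radiolabelled RNA (7 randomized nucleotides) with increasing concentrations of purified wild-type or mutant RbFox RRM.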

| Binder | binding signal |
| --- | --- |
| B1 | 0.0265 KA relative to UGCAUGU |
| B2 | 0.0199 KA relative to UGCAUGU |
| B3 | 0.000272 KA relative to UGCAUGU |
| B4 | 0.00115 KA relative to UGCAUGU |
| B5 | 0.00174 KA relative to UGCAUGU |
| B6 | 0.0192 KA relative to UGCAUGU |
| B7 | 0.00935 KA relative to UGCAUGU |
| B8 | 0.00799 KA relative to UGCAUGU |
| B9 | 0.0285 KA relative to UGCAUGU |
| B10 | 0.0471 KA relative to UGCAUGU |
| B11 | 0.0192 KA relative to UGCAUGU |
| B12 | 0.0339 KA relative to UGCAUGU |
| B13 | 0.046 KA relative to UGCAUGU |
| B14 | 0.0227 KA relative to UGCAUGU |
| B15 | 0.0254 KA relative to UGCAUGU |
| B16 | 0.0122 KA relative to UGCAUGU |
| B17 | 0.0152 KA relative to UGCAUGU |
| B18 | 0.0132 KA relative to UGCAUGU |

| Binder | binding signal |
| --- | --- |
| B19 | 0.00991 KA relative to UGCAUGU |
| B20 | 0.0255 KA relative to UGCAUGU |
| B21 | 0.0171 KA relative to UGCAUGU |
| B22 | 0.0153 KA relative to UGCAUGU |
| B23 | 0.0172 KA relative to UGCAUGU |
| B24 | 0.00165 KA relative to UGCAUGU |
| B25 | 0.0271 KA relative to UGCAUGU |
| B26 | 0.0235 KA relative to UGCAUGU |
| B27 | 0.0314 KA relative to UGCAUGU |
| B28 | 0.0149 KA relative to UGCAUGU |
| B29 | 0.0185 KA relative to UGCAUGU |
| B30 | 0.0372 KA relative to UGCAUGU |
| B31 | 0.0206 KA relative to UGCAUGU |
| B32 | 0.0398 KA relative to UGCAUGU |
| B33 | 0.028 KA relative to UGCAUGU |
| B34 | 0.0347 KA relative to UGCAUGU |
| B35 | 0.00933 KA relative to UGCAUGU |
| B36 | 0.0698 KA relative to UGCAUGU |
